Measurements: PubChem BioAssay (Tox21)
Results filed as inconclusive are left out. The source made the active and inactive calls. The call rests on the fitted dose curve; in most records, active means well fitted curve in the direction sought with a large enough effect in the repeat runs; inconclusive means weak or mixed curves; inactive means no such curve, though single readings can be large; an effect the other way counts as inactive or inconclusive.

Experiments:
[1] = qHTS RealTime-Glo MT Cell Viability Assay in HEK293 cells - 0 hour (AID 1224880); further: top concentration of the series differs between compounds; nearly all actives have a fitted effect of over 45% in size
Outline: (§1)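 Cells were seeded together with NanoLuc luciferase and a prosubstrate that viable cells reduce to a luciferase substrate. After a 5 h incubation at 37 C/5% CO2, compounds were added and luminescence was measured repeatedly during 40 h of treatment.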

[2] = A CellTox Green Cytotoxicity Assay to monitor cytotoxicity in HEK293 cells - 32 hour (AID 1224881); further: nearly all actives have a fitted effect of over 40% in size
Outline: (§2)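 Nonlytic real-time cytotoxicity: HEK293 + CellTox Green reagent plated, 5 h preincubation, pintool compound addition (23 nL in DMSO), 37 C for 40 h, fluorescence measured at successive time points.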

[3] = A CellTox Green Cytotoxicity Assay to monitor cytotoxicity in HepG2 cells - 0 hour (AID 1224882); further: nearly all actives have a fitted effect of over 35% in size
Outline: (§3)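 Read-out is fluorescence of a cyanine dye excluded from live cells that stains DNA of dead HepG2 cells, with signal proportional to cytotoxicity. Plates were read at 0, 8, 16, 24, 32 and 40 h after compound addition.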

[4] = A CellTox Green Cytotoxicity Assay to monitor cytotoxicity in HepG2 cells - 32 hour (AID 1224883); further: nearly all actives have a fitted effect of over 50% in size
Outline: as §3

[5] = A CellTox Green Cytotoxicity Assay to monitor cytotoxicity in HEK293 cells - 8 hour (AID 1224884); further: nearly all actives have a fitted effect of over 35% in size
Outline: as §2

[6] = qHTS RealTime-Glo MT Cell Viability Assay in HepG2 cells - 16 hour (AID 1224885); further: nearly all actives have a fitted effect of over 50% in size
Outline: (§4)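 Real-time, nonlytic viability: 600 HepG2 cells/well mixed with NanoLuc enzyme plus prosubstrate; 5 h settle, compound (DMSO) added by pintool; luminescence monitored over 40 h at 37 C.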

[7] = qHTS RealTime-Glo MT Cell Viability Assay in HEK293 cells - 24 hour (AID 1224886); further: top concentration of the series differs between compounds; nearly all actives have a fitted effect of over 50% in size
Outline: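 Cells + reagent dispensed (600 cells/well, HEK293) → 5 h at 37 C/5% CO2 → 23 nL compound in DMSO pinned → 40 h at 37 C → luminescence read at 0, 8, 16, 24, 32, 40 h.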

[8] = qHTS RealTime-Glo MT Cell Viability Assay in HEK293 cells - 8 hour (AID 1224887); further: top concentration of the series differs between compounds; nearly all actives have a fitted effect of over 50% in size
Outline: as §1

[9] = A CellTox Green Cytotoxicity Assay to monitor cytotoxicity in HEK293 cells - 16 hour (AID 1224888); further: nearly all actives have a fitted effect of over 35% in size
Outline: as §2

[10] = qHTS RealTime-Glo MT Cell Viability Assay in HepG2 cells - 0 hour (AID 1224889); further: nearly all actives have a fitted effect of over 50% in size
Outline: as §4

Measured: Potency

CCCCCC(=O)O
inactive: [1] | [2] | [3] | [4] | [5] | [6] | [7] | [8] | [9] | [10]

CC(C)OP(=O)(CP(=O)(OC(C)C)OC(C)C)OC(C)C
inactive: [1] | [2] | [3] | [4] | [5] | [6] | [7] | [8] | [9] | [10]

CC1(C)NC(=O)NC1=O
inactive: [1] | [2] | [3] | [4] | [5] | [6] | [7] | [8] | [9] | [10]

CSc1ccc(Cl)cc1
inactive: [1] | [2] | [3] | [4] | [5] | [6] | [7] | [8] | [9] | [10]

CN(C)c1ccc(O)c2c1C[C@H]1C[C@H]3[C@H](N(C)C)C(=O)C(C(N)=O)=C(O)[C@@]3(O)C(=O)C1=C2O
inactive: [1] | [2] | [3] | [4] | [5] | [6] | [7] | [8] | [9] | [10]

NC(=S)NNC(N)=S
inactive: [1] | [2] | [3] | [4] | [5] | [6] | [7] | [8] | [9] | [10]

CC(C)OC(=O)COc1ccc(Cl)cc1Cl
inactive: [1] | [2] | [3] | [4] | [5] | [6] | [7] | [8] | [9] | [10]

O=C1CCCC1
inactive: [1] | [2] | [3] | [4] | [5] | [6] | [7] | [8] | [9] | [10]

O=C1C(c2[nH]c3ccccc3c2O)=Nc2ccccc21
inactive: [1] | [2] | [3] | [4] | [5] | [6] | [7] | [8] | [9] | [10]

CC(=O)OC1CC(C)OC(C)O1 (stereo not given)
inactive: [1] | [2] | [3] | [4] | [5] | [6] | [7] | [8] | [9] | [10]

CCO[Si](CCC#N)(OCC)OCC
inactive: [1] | [2] | [3] | [4] | [5] | [6] | [7] | [8] | [9] | [10]

CCCCCCCCCCN
inactive: [1] | [2] | [3] | [4] | [5] | [6] | [7] | [8] | [9] | [10]

N[C@H](Cc1c[nH]c2ccccc12)C(=O)O
inactive: [1] | [2] | [3] | [4] | [5] | [6] | [7] | [8] | [9] | [10]

C[Si]1(C)O[Si](C)(C)O[Si](C)(C)O[Si](C)(C)O1
inactive: [1] | [2] | [3] | [4] | [5] | [6] | [7] | [8] | [9] | [10]

NCCCCCCN
inactive: [1] | [2] | [3] | [4] | [5] | [6] | [7] | [8] | [9] | [10]

C=CCCCCCCCCC(=O)O
inactive: [1] | [2] | [3] | [4] | [5] | [6] | [7] | [8] | [9] | [10]

CCOC(=O)n1ccn(C)c1=S
inactive: [1] | [2] | [3] | [4] | [5] | [6] | [7] | [8] | [9] | [10]

C=Cc1ccc(C)cc1
inactive: [1] | [2] | [3] | [4] | [5] | [6] | [7] | [8] | [9] | [10]

CCOCC(=O)O
inactive: [1] | [2] | [3] | [4] | [5] | [6] | [7] | [8] | [9] | [10]

O=C(O)c1ccc(C(=O)O)c(C(=O)O)c1
inactive: [1] | [2] | [3] | [4] | [5] | [6] | [7] | [8] | [9] | [10]

C=C(C)[C@H]1CC=C(C)C(=O)C1
inactive: [1] | [2] | [3] | [4] | [5] | [6] | [7] | [8] | [9] | [10]

COc1cc(OC)c(C(=O)CCCN2CCCC2)c(OC)c1
inactive: [1] | [2] | [3] | [4] | [5] | [6] | [7] | [8] | [9] | [10]

O=[N+]([O-])c1ccc2nc[nH]c2c1
inactive: [1] | [2] | [3] | [4] | [5] | [6] | [7] | [8] | [9] | [10]

CCCCCCCO
inactive: [1] | [2] | [3] | [4] | [5] | [6] | [7] | [8] | [9] | [10]

COc1ccc(OC)cc1
inactive: [1] | [2] | [3] | [4] | [5] | [6] | [7] | [8] | [9] | [10]

O=C(O)CCCCCCCCC(=O)O
inactive: [1] | [2] | [3] | [4] | [5] | [6] | [7] | [8] | [9] | [10]
